GPR151 activ = activators of human GPR151, primary screen, cell-based, PathHunter beta-arrestin, luminescence; G-protein coupled receptor 151 (Homo sapiens), Q8TDV0; PathHunter beta-arrestin GPR151 cells; activation, % at 11.2 µM; hit rate 1% among 650,000; in the data active means activation above about 4.9%
FBW7 activator = FBW7 E3 ligase activators, primary screen, biochemical, AlphaScreen, human. normalized activity (activation), % at 26.1 µM. F-box/WD repeat-containing protein 7 (Homo sapiens), Q969H0. AlphaScreen FBW7–phospho-cyclin E peptide binding, activator screen. AID 1259310, 2017. hit rate 0.13% among 650,000; in the data active means normalized activity above about 1.9%;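 further: purified mutant Fbw7 with reduced substrate affinity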
Target sequence (Q969H0 whole entry, looked up): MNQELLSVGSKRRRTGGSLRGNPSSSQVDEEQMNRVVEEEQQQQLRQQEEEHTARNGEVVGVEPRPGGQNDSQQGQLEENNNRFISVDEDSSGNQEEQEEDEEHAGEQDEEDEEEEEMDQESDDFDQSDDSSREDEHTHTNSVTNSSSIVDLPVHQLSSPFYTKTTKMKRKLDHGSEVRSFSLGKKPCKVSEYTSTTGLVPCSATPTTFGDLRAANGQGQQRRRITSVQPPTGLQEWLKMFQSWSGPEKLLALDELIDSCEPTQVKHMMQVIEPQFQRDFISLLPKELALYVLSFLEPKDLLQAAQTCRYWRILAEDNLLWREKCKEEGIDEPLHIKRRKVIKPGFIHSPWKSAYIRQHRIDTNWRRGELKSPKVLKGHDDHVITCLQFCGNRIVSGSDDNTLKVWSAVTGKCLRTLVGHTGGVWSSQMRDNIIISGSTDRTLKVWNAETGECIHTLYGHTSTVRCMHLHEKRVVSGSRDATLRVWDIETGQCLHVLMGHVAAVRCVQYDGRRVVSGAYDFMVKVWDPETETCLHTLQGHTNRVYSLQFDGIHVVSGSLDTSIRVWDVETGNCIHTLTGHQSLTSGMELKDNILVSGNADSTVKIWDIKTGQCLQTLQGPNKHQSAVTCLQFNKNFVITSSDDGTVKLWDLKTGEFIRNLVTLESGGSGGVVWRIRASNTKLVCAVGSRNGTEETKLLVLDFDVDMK
MITF primary = MITF inhibitors, primary screen, biochemical, AlphaScreen, human; AlphaScreen MITF homodimerization, bead proximity signal; inhibition, % at 2.6 µM; hit rate 0.91% among 650,000; AID 1259374, 2018; in the data active means inhibition above about 50%
TEAD-YAP block = TEAD-YAP interaction inhibition, primary screen, TEAD-YAP interaction inhibitor project, luminescence, HEK-TIYL cells | TEAD-Gal4/YAP UAS-luciferase luminescence | inhibition, % at 9.12 µM | hit rate 1.4% among 640,000 | AID 1259422, 2018; in the data active means inhibition above about 32%
GPR151 confirm = GPR151 activators, triplicate retest, confirmation, cell-based, PathHunter beta-arrestin, luminescence; 6,700 tested, under 10 active; activation, % at 11.2 µM; AID 1508609, 2020; GPR151 PathHunter beta-arrestin cells, 90 min; % of EA-reagent control over plate median; shares compounds with GPR151 activ;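 active means mean percent activation across replicates above the confirmation screen cutoff of 4.91%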
GPR119 counter = GPR119 activators in beta-arrestin cells, counter-screen for GPR151 activator project, cell-based, PathHunter beta-arrestin, luminescence, triplicate. AID 1508611, 2020. shares compounds with GPR151 activ. activation, % at 11.2 µM. hit rate 0.3% among 6,700. 90 min; 0 = compound-well median, 100 = enzyme-acceptor control;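 active means mean percent activation in the counterscreen above 29.09%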;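 further: counterscreen on off-target GPR119 to flag nonselective hits from the GPR151 activator screen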
Each line names hits and unclear results; the compound was inactive in the other large screens (follow-up assays come after a bar, where shown). Most compounds without a hit are left out; they make up all but 3.5% or so of the library.

O=C(c1cccnc1)N1CCN(Cc2ccccc2)CC1	none
O=C(c1ccc(F)cc1)N1CCN(Cc2ccc(Cl)cc2)CC1	none
COC(=O)C1=C(C)NC(C)=C(C(=O)OC)C1c1ccccc1Cl	none
Clc1cccc(N2CCN(c3ncnc4c3nc3n4CCCCC3)CC2)c1	GPR151 activ 12, TEAD-YAP block 41 | GPR151 confirm inactive | GPR119 counter inactive
COc1cccc(N2C(=O)CC(SC(N)=Nc3ccccc3)C2=O)c1 (configuration not stated)	GPR151 activ 10.0 | GPR151 confirm inactive | GPR119 counter inactive
Cc1ccc(C(=O)NCc2n[nH]c(=S)n2-c2ccc(F)cc2)cc1C	none
O=C(Nc1ncc([N+](=O)[O-])s1)c1cccnc1	none
O=C(O)/C=C/c1cn(-c2ccccc2)nc1-c1cccc([N+](=O)[O-])c1	GPR151 activ 5.3 | GPR151 confirm inactive | GPR119 counter inactive
CCN(Cc1ccncc1)S(=O)(=O)c1ccc(Cl)c(C(F)(F)F)c1	none
Cc1ccc2c(c1)-c1c(cnn1CC(=O)N(C)c1ccccc1C)CO2	GPR151 activ 7.1 | GPR151 confirm inactive | GPR119 counter inactive
CCOC(=O)CCNC(=O)N1CCCC(N(C)CCc2ccccn2)C1 (configuration not stated)	GPR151 activ 5.4 | GPR151 confirm inactive | GPR119 counter inactive
COc1ccc(CC(=O)Nc2ncc3ccc(-c4cn[nH]c4)cc3c2C#N)cc1	none
COCC(=O)NC(c1ccccc1)c1cc(Cl)c2cccnc2c1O (configuration not stated)	none
CC(=O)c1cccc(NC(=O)N2CCCC2C(=O)Nc2cccc(C)c2)c1 (configuration not stated)	GPR151 activ 15 | GPR151 confirm inactive | GPR119 counter inactive
COC(=O)c1ccccc1NC(=O)CCCn1cc([N+](=O)[O-])cn1	none
OCCC1CCCCN1c1ccnc2c(-c3ccsc3)cnn12 (configuration not stated)	GPR151 activ 5.4 | GPR151 confirm inactive | GPR119 counter inactive
COC(=O)c1ccc(CNc2cccc([N+](=O)[O-])c2)cc1	none
COc1ccc(-c2nc3c(c4c2C[C@H](c2ccccc2)OC4)CN(C(=O)N[C@@H](C)c2ccccc2)CC3)c(C)c1	none (no result: TEAD-YAP block)
CCOC(=O)COc1ccc2c(=O)c(Oc3cccc(OC)c3)coc2c1	GPR151 activ 5.3 | GPR151 confirm inactive | GPR119 counter inactive
Cc1ccc2c(c1)-c1c(cnn1CC(=O)NC1CC1)CO2	GPR151 activ 6.1 | GPR151 confirm inactive | GPR119 counter inactive
CSc1cccc(NC(=O)CCC(=O)N2CCSc3ccccc32)c1	GPR151 activ 17.2 | GPR151 confirm inactive | GPR119 counter inactive
C=CCNC(=O)c1ccccc1NC(=O)CN(c1cccc([N+](=O)[O-])c1)S(C)(=O)=O	GPR151 activ 13 | GPR151 confirm inactive | GPR119 counter inactive
COc1ccccc1N1C(=O)CC(Sc2nnc(C)s2)C1=O (configuration not stated)	none
Cc1ccc2c(c1)C1NC(=S)N(c3ccccc3)C(C)(O2)C1C(=O)N(C)C (configuration not stated)	none
COC(=O)c1nc(N)sc1-c1ccc(Cl)c(Cl)c1	GPR151 activ 7.6 | GPR151 confirm inactive | GPR119 counter inactive
O=C(CSc1nnc2ccc(-c3ccc(F)cc3)nn12)NCCc1ccccc1	none
O=S(=O)(c1ccc(F)cc1)N1CCc2ccccc21	none
CC1(c2ccccc2)CC(C)(C)N(C(=O)CN2C(=O)C3CCCCC3C2=O)c2ccccc21 (configuration not stated)	none
CCCOc1c(I)cc(/C=N/O)cc1OC	none
O=S(=O)(c1ccc2oc(Nc3ccc(F)c(Cl)c3)nc2c1)N1CCOCC1	none
CCC(C)NC(=O)c1ccccc1NC(=O)CN(c1cccc([N+](=O)[O-])c1)S(C)(=O)=O (configuration not stated)	none
CCC(=O)Nc1c(C)nn(-c2ccc(C)c(C)c2)c1C	none
Cc1cc(C)nc(N2CCN(C(=O)CCC(=O)NC(C)c3ccccc3)CC2)n1 (configuration not stated)	none
CCOc1ccc(CC(=O)Nc2ccc(-c3cn4c(n3)SCC4)cc2)cc1	GPR151 activ 5.1 | GPR151 confirm inactive | GPR119 counter inactive
Cc1ccc(C(=O)NC(Cc2c[nH]c3ccccc23)C(=O)O)cc1 (configuration not stated)	none
CC(OCc1ccccc1)C(NC(=O)OC(C)(C)C)C(=O)Nc1nccs1 (configuration not stated)	GPR151 activ 13 | GPR151 confirm inactive | GPR119 counter inactive
CCCOc1ccc(C(=O)Nc2cccc(-c3nc4ccccc4o3)c2C)cc1	none
CC1CN(c2ncnc(N)c2[N+](=O)[O-])CC(C)O1 (configuration not stated)	none
CCCCc1ccc(NC(=O)COc2ccc(Br)cc2)cc1	none
Cc1ccc(/C(N)=N/OC(=O)CCc2ccccc2)cc1	GPR151 activ 5.0 | GPR151 confirm inactive | GPR119 counter inactive
CCOC(=O)c1c(/N=c2\oc3ccccc3cc2C(=O)Nc2ccc(C)cc2)sc2c1CCCC2	none
CC(=O)c1cccc(-c2nc(C(=O)NC3CCN(Cc4ccccc4)CC3)cs2)c1	GPR151 activ 9.9 | GPR151 confirm inactive | GPR119 counter inactive
COc1cc(NC(=O)c2cccc(-n3ncc4cc(Nc5ccccc5Cl)ccc43)c2)cc(OC)c1OC	none
Cc1ccc(C2C=C(c3ccc(Br)cc3)Nc3nc4ccccc4n32)cc1 (configuration not stated)	GPR151 activ 5.9 | GPR151 confirm inactive | GPR119 counter inactive
C=CCCC(C)(C#CCN(CC)CC)OC(C)=O (configuration not stated)	none
COc1cc(/C(C)=N/N2CCN(Cc3ccccc3Cl)CC2)ccc1O	none
CCOC(=O)c1c(C)n(C)c2c1cc(O)c1ccccc12	GPR151 activ 6.1 | GPR151 confirm inactive | GPR119 counter inactive
O=C(O)CCc1nn2c3ccccc3n(CC(=O)O)c2nc1=O	GPR151 activ 21 | GPR151 confirm inactive | GPR119 counter inactive
COc1ccc(/C=C2\N=C(c3cccc(I)c3)OC2=O)cc1[N+](=O)[O-]	GPR151 activ 14 | GPR151 confirm inactive | GPR119 counter inactive
CCN(CC)c1ccc(C(=O)Nc2cc(C(=O)N(C)Cc3ccccc3)ccc2N2CC3CC(C2)c2cccc(=O)n2C3)cc1 (configuration not stated)	none
COc1ccc(/C=C2/N=C(c3ccccc3)NC2=O)cc1	GPR151 activ 5.2 | GPR151 confirm inactive | GPR119 counter inactive
COc1ccc(OC)c(C2C(C(N)=O)=C(C)Nc3nc(CCCO)nn32)c1 (configuration not stated)	GPR151 activ 7.7 | GPR151 confirm inactive | GPR119 counter inactive
